Pf growth 96h: inhibits malaria parasite growth, 96 h; AID 504834; Potency, µM (top dose mostly 28.7 µM), inactives show at the highest dose activity change, negative = inhibition, actives largely listed as inhibitors; 320,000 tested, 6.9% active; P. falciparum luciferase reporter growth, 96 h; further: potency means the concentration at half of the fitted maximal effect; on the % scale 0 is the no-effect control and ±100 the full control effect
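Luminescence readout: decreased luciferase signal marks inhibited growth of reporter-expressing P. falciparum in infected red cells (2% hematocrit, 0.05% parasitemia final), exposed to compound two generations (96 h, 37 C, 5% CO2).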
LmPK inh: blocks Leishmania mexicana pyruvate kinase activity | Q27686 | AID 1721 | purified LmPK, Kinase-Glo ATP luminescence, 1 h | Potency, µM (titrated, usually from 57.5 µM), for the others: at the highest dose activity change, negative = inhibition, usual class: inhibitors | 290,000 tested, 0.37% active; further: potency means the concentration at half of the fitted maximal effect; on the % scale 0 is the no-effect control and ±100 the full control effect
Target sequence (Q27686 whole entry, looked up): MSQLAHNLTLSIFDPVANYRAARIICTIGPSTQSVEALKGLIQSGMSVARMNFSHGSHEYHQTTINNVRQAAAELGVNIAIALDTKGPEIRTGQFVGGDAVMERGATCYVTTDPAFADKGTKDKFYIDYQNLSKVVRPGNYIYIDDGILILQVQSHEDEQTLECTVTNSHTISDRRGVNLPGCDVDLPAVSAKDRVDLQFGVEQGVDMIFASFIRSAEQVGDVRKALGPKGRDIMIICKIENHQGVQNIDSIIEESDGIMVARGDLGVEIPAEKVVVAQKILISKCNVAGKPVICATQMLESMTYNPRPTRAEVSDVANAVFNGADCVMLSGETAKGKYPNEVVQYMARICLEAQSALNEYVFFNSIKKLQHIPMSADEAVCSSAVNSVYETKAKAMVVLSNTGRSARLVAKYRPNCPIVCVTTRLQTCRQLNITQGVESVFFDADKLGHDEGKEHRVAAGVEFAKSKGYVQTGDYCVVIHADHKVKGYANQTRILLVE
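0.1 nM LmPK, 0.5 mM PEP, 0.1 mM ADP; 50 mM imidazole pH 7.2, 7 mM MgCl2, 50 mM KCl; 1 h RT. Kinase-Glo luminescence readout, normalized to no-enzyme (full inhibition) and uninhibited wells.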
Cycloheximide cs: counter-screen hit for Shiga toxin inhibitors, cycloheximide | cell reporter, cycloheximide protein synthesis inhibition counterscreen | 300,000 tested, 12% active | max response, %; in the data active means max response mostly above about 13%, no sharp cut-off; inactive means mostly below about 14%; further: read at 38.3 µM for the half of the compounds with a filed dose; 0% is about no effect
Pf growth 48h: P. falciparum growth inhibition at 48 hours (one generation) | P. falciparum luciferase growth in erythrocytes, 48 h | Potency, µM (doses to about 28.7 µM), inactives show at the top dose activity change, negative = inhibition, usual class: inhibitors | 310,000 tested, 5.9% active | AID 504832; further: potency means the concentration at half of the fitted maximal effect; on the % scale 0 is the no-effect control and ±100 the full control effect
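Cell-based growth assay: transgenic P. falciparum expressing firefly luciferase, cultured in red cells within RPMI 1640 containing 0.5% w/v Albumax, 24 mM bicarbonate and gentamycin. A drop in luciferase activity indicates inhibition.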
Shiga toxin inh: blocks Shiga toxin action in Vero cells; Vero cells, Shiga toxin protein synthesis inhibition reporter; inhibition, % at 38.7 µM; 290,000 tested, 9.2% active; in the data active means inhibition mostly above about 28%, no sharp cut-off; inactive means mostly below about 43%; further: 0% is about no effect
The depositor's hits bear a star; ? = inconclusive; . = no result shown; + = active, no number; [ ] = another dose, or the depositor's remark. A selection: hits, their analogues and other compounds. The true share with any hit is near 22%. Unless noted, the call rests on the fitted dose curve; in most records, active means well fitted inhibition curve with a large enough effect; inconclusive means small, poorly fitted or top-dose-only effect, or another doubt; inactive means no such curve, though single readings can be large or run the other way.

SMILES | Pf growth 96h | LmPK inh | Cycloheximide cs | Pf growth 48h | Shiga toxin inh
COc1ccccc1/C=C/C(=O)N1CCN(S(=O)(=O)c2cc(C)ccc2C)CC1 | ? | . | . | 15µM* | .
C/C(=N\NS(=O)(=O)c1ccc([N+](=O)[O-])cc1)c1c[nH]c2ccccc12 | ? | 12% | -3 | 81% | -10
CCOC(=O)c1cnc(SCc2ccccc2)nc1N | . | -7% | 47* | 147% | 109*
CCn1cc(CN2CCC(n3nccc3NC(=O)C3CCCC3)CC2)cn1 | 19% | -11% | 1 | -1% | -5
CCOc1ccc(N(C(=O)c2cc3ccccc3oc2=O)C2C=CS(=O)(=O)C2)cc1 (configuration not stated) | ? | -2% | 28* | -7% | 78*
Cc1cc(C(=O)COc2ccc3ccc(=O)oc3c2)c(C)n1Cc1cccs1 | ? | 6% | 20* | -8% | 12
O=C(Nc1cccc(C(F)(F)F)c1)c1cc(-c2cccs2)on1 | ? | 2% | 23* | 60% | 12
O=C1c2ccccc2C(=O)N1CCSc1ccccc1 | 254% | -4% | 34* | . | 61
Cc1nn(C)c(C)c1N=Cc1c(O)ccc2ccccc12 | 8.3µM* | 9% | 1 | . | -16
CCC(C)Sc1ccc(-c2nc3ccc(C)cn3c2NCc2ccccc2)cc1OC (configuration not stated) | 4.7µM* | . | . | 3.7µM* | .
CC(=O)N/N=C(/C)c1ccc(NC(=O)c2csc(C)c2C)cc1 | -12% | 0% | 40* | 230% | 147*
N#Cc1c(NC(=O)c2ccccc2)sc2c1CCC2 | 258% | 8% | 46* | . | 196*
CC(C)n1ncc2c(C(=O)Nc3cccc(C#N)c3)cc(C3CC3)nc21 | 5.2µM* | . | . | 6.6µM* | .
CCOc1ccccc1NC(=O)C(OC(=O)c1ccccc1O)c1ccccc1 (configuration not stated) | ? | 4% | -1 | -28% | -1
CC(CC(=O)Nc1ccc2c(c1)OCCO2)c1ccccc1 (configuration not stated) | 1% | 3% | 42* | 73% | 55*
CCCn1c(SCC(=O)Nc2cc(Cl)ccc2OC)nc(O)cc1=O | 11% | . | . | ? | .
Oc1ccc2c3c1O[C@H]1[C@@H](O)CC[C@@]4(O)C(C2)N(CC2CCC2)CCC314 (some centres not stated) | 3.4µM* | . | . | ? | .
CCOC(=O)C1CCCN(C(=O)c2cc3nc(-c4cccc(OC)c4)cc(C(F)(F)F)n3n2)C1 (configuration not stated) | . | 5% | -3 | 12µM* | -4
Oc1ccc(/C=N/Nc2nccnc2Cl)c(O)c1 | ? | 13µM* | 49* | . | 124*
Cc1cc(=O)oc2cc(OCC(=O)c3ccccc3)ccc12 | 6.6µM* | 0% | 17* | 133% | 20
CCCNC(=O)c1ccc(N2CCC3(CC2)CC(c2ccccc2)=NO3)c(NC(=O)c2ccccc2)c1 | 5.9µM* | 0% | -3 | ? | -3
CC(=O)O[C@H]1CC(C)(C)C(=C=C/C(C)=C/C=C/C(C)=C/C=C/C=C(C)/C=C/C=C(\C)C(=O)C[C@@]23O[C@]2(C)C[C@@H](O)CC3(C)C)[C@](C)(O)C1 | ? | 1% | -2 | 9.3µM* | 2
CC(O)CNc1nc2c(c(=O)n(C)c(=O)n2C)n1Cc1cccc(Br)c1 (configuration not stated) | -12% | -3% | -4 | -17% | -5
O=C(N/N=C/c1ccsc1)c1c[nH]c2ccccc12 | 0% | 2% | 47* | 19% | 67*
CC1=C(C(=O)OC2CCCC(C)C2)C(c2ccccc2)NC(=O)N1 (configuration not stated) | -2% | -1% | 5 | 9% | 1
SMILES | Pf growth 96h | LmPK inh | Cycloheximide cs | Pf growth 48h | Shiga toxin inh
c1ccc(CSCc2ccccc2)cc1 | 7% | . | . | -30% | .
O=C1CCCC(O)=C1N=Nc1ccc(Cl)c(Cl)c1 | 19% | -8% | 23* | 16% | 15
O=C(O)C1C2CCC(O2)C1C(=O)Nc1ccc(Cl)cc1 (configuration not stated) | 14% | 2% | 6 | -4% | 9
Clc1cccc(Oc2cnc3ccccc3n2)c1 | 1% | -5% | 22* | 7% | 33
C/C(=N\NC(=O)c1ccc(C)cc1C)c1ccc2c(c1)OCO2 | 3.7µM* | 2% | 26* | 10µM* | 67*
O=C(CSc1nc2ccccc2c(=O)n1Cc1ccco1)c1ccccc1 | 0% | 1% | 24* | -19% | 52
Cc1ccc(OCC(=O)N(Cc2ccco2)c2c(N)n(Cc3ccccc3)c(=O)[nH]c2=O)cc1C | -13% | . | . | 0% | .
C=C(C)Cn1c(CN(C)Cc2ccccc2)nc2c1c(=O)n(C)c(=O)n2C | 0% | -10% | -2 | 12% | .
CC1=NN(c2ccccc2)C(=O)C1N=Nc1cccc(O)c1 (configuration not stated) | 74% | 7% | 43* | 104% | 86*
Nc1nc(NC(=O)c2ccco2)nn1-c1ccccc1 | 20% | -3% | 35* | 56% | 79*
COC(=O)Cn1cnc2c(nnn2-c2ccc(F)cc2)c1=O | 110% | 1% | -4 | 37% | -1
Cc1ccc(C)c(OCC(=O)N2CCOCC2)c1 | 5% | 1% | 3 | 2% | -3
CC(=O)c1cccc(NC(=O)c2cccc3ccccc23)c1 | 34% | 3% | 8 | 37% | -4
O=C(O)c1ccc(CSc2nc3ccc(N4C(=O)C5C6C=CC(C6)C5C4=O)cc3s2)cc1 (configuration not stated) | -24% | 3% | 5 | -8% | -12
Cc1ccc(NC(=O)c2ccc([N+](=O)[O-])o2)cc1C | 36% | -15% | 41* | ? | 108*
COc1ccc(CN2C(=O)c3ccc(C(=O)O)cc3C2=O)cc1 | 9.3µM* | 0% | -3 | . | 4
N#C/C(=C(\O)c1cc(Cl)sc1Cl)c1nc2ccccc2[nH]1 | 14% | 3% | -6 | 9% | -4
CCn1c(COc2cc(C)ccc2C(C)C)nnc1SCC(=O)Nc1nccs1 | 36% | 2% | -1 | -15% | -18
COc1cccc(/C=N/NC(=O)CN(C)S(=O)(=O)c2ccccc2)c1OC | -5% | . | . | 26% | .
COc1ccc(C(CNS(=O)(=O)c2ccc(C)cc2)N2CCN(C)CC2)cc1 (configuration not stated) | 34% | . | . | 0% | .
CN1C(=O)/C(=C/C=C/c2ccco2)C(=O)NC1=S | 32% | 10% | -1 | 1% | -15
Cc1cc(C(=O)NNc2ccc(F)cc2)no1 | 16% | -2% | 2 | 3% | -9
O=C(N/N=C/c1ccc(OC(=O)c2ccccc2Br)cc1)c1ccccn1 | ? | -13% | -3 | 7% | -16
CC(C)c1ccc(S(=O)(=O)N2CCN(C(=O)c3cccc(F)c3)CC2)cc1 | . | 2% | -2 | ? | -21
COc1cccc(CN2CCNC(=O)C2CC(=O)NCCCN2CCCC2=O)c1 (configuration not stated) | -33% | -3% | -2 | -2% | -1
Cc1ccc(N(C(=O)CCC(=O)Nc2nccs2)C(C(=O)NC(C)(C)C)c2ccc(O)cc2)cc1 (configuration not stated) | 8.3µM* | 6% | 3 | ? | -17
CC(C)C(=O)Nc1ccc(NC(=S)NC(=O)c2cc3ccccc3o2)cc1 | ? | -1% | 7 | -14% | -8
O=C(COC(=O)/C=C/c1ccc(Cl)cc1)NCCc1ccccc1 | 8% | 1% | -2 | 17% | -7
COc1ccc(C(=O)Nc2ccc3c(c2)OCCO3)cc1S(=O)(=O)N1CCOCC1 | 10µM* | . | . | ? | .

High-throughput results deposited in PubChem by National Center for Advancing Translational Sciences (NCATS).
